Max response, Potency and outcome data for 19 compounds are collected here from PubChem BioAssay (NCATS).

The structures appear in SMILES notation. Several values for one entry are separate records, joined by “and”; a condition that tells them apart may be missing. Equal values may be shown once. Inconclusive results are not listed. A number with no mark means an inactive call. Activity calls are given as the source filed them. Calls follow the shape of the dose curve; as a rule, active = well fitted inhibition curve with a large enough effect; inconclusive = small, poorly fitted or top-dose-only effect; inactive = flat fitted curve, though single readings scatter.

Assay [1] deals with NIH3T3. As to the kind of experiment: Cytotoxic Profiling of Annotated Libraries Using Quantitative High-Throughput Screening (AID 1296008). The following applies: Five cell lines viability, CellTiter-Glo ATP luminescence, 48-72 h; max response: active compounds read low. The gist of the method:
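Cytotoxicity was measured as CellTiter-Glo ATP luminescence, read after 10 min at room temperature. Compound treatment of the cells lasted 48 or 72 hr at 37 degrees Celsius in a qHTS format.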

The subject of the next assay is MCC-13. As to the kind of experiment: qHTS assay to identify novel small-molecules to repurpose for Merkel cell carcinoma treatment (AID 1296009). The note with it: MCC and control cell lines, CellTiter-Glo viability, 72 h; series mostly up to 46 µM. A digest of the protocol: (§1)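 Cell viability measured by CellTiter-Glo following 72 hr compound treatment at 37 degree celsius, with NPC and MIPE libraries tested in 8- and 11-point concentration series.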
(qHTS replaces the single test concentration by a dilution series.)

The subject of another assay is MCC-26. The description is as above. The note with it: MCC and control cell lines, CellTiter-Glo viability, 72 h; series mostly up to 46 µM. A digest of the protocol: as §1
(ATP-based viability assays read luminescence as a measure of living cells.)

For another assay, the system named is MKL-1. Described as above. The note with it: MCC and control cell lines, CellTiter-Glo viability, 72 h; series mostly up to 46 µM. A digest of the protocol:
as §1

For the next assay, the system named is MKL-2. Described as above. The following applies: MCC and control cell lines, CellTiter-Glo viability, 72 h; series mostly up to 46 µM. A digest of the protocol: as §1
For a further assay, the system named is UISO. The description is as above. The following applies: MCC and control cell lines, CellTiter-Glo viability, 72 h; series mostly up to 46 µM. The gist of the method:
as §1

The test system of assay [2] is NIH3T3. The description is as above. The following applies: MCC and control cell lines, CellTiter-Glo viability, 72 h; at 44.8 µM (top of the series) unless noted. The gist of the method: as §1
The next assay concerns HEK293T. Described as above. The note with it: MCC and control cell lines, CellTiter-Glo viability, 72 h; at 44.8 µM (top of the series) unless noted. The gist of the method: as §1
% is scaled to controls: 0 for no effect and ±100 for the full control effect; potency is read from the fitted curve at half-maximal effect.
Also: nearly all actives have a fitted effect of over 60% in size.

Regarding `c1cc2ccc3cccc4ccc(c1)c2c34`, the max response in the assay with NIH3T3 [1] is -19.4%. In addition, the Potency result in the assay with MCC-13, in the assay on MCC-26, with MKL-1, in the assay with MKL-2 and with UISO was “inactive” each time.

Take `Cc1ccc(Cl)c(O)c1`: the compound was called inactive in the assay on NIH3T3 [1] and with NIH3T3 [2]. For the same compound, the Potency result in the assay with MCC-13, with MCC-26, in the assay on MKL-1, in the assay on MKL-2 and in the assay with UISO was “inactive” throughout.

As to `CC(C)NCC(O)c1ccc([N+](=O)[O-])cc1` (stereo not given), the max response with NIH3T3 [1] is -0.143%. The Potency result in the assay with MCC-13, in the assay with MCC-26, in the assay with MKL-1, with MKL-2 and in the assay on UISO was “inactive” each time.

Regarding `NC1CC1c1ccccc1` (stereo not given), the max response in the assay with NIH3T3 [1] was -3.94%. Besides, the call in the assay on HEK293T was inactive. Also, the Potency result in the assay on MCC-13, in the assay on MCC-26, with MKL-1, in the assay with MKL-2 and with UISO was “inactive” each time.

Turning to `C=CC(=O)NCNC(=O)C=C`, the max response in the assay with NIH3T3 [1] is -14.2%. Also, the outcome in the assay on HEK293T was “inactive [at 92 µM]”. The Potency entry with MCC-13, in the assay with MCC-26, in the assay on MKL-1 and with UISO was “inactive” each time.

In the case of `O=c1cccc2n1CC1CNC[C@H]2C1`, the max response in the assay with NIH3T3 [1] was -3.34%. Moreover, the Potency entry in the assay with MCC-13, in the assay with MCC-26 and in the assay on UISO was “inactive” in each case. In addition, the Potency in the assay with MKL-1 is 14.8 µM (active); with MKL-2, 2.64 µM (active).

As for `CCOCCOC(C)=O`, the max response in the assay with NIH3T3 [1] was -2.47%. Further, the Potency result in the assay with MCC-13, in the assay with MCC-26, in the assay on MKL-1, in the assay with MKL-2 and with UISO was “inactive” each time.

On to `COC1=CC(C)=C[C@@H](C)[C@@H](O)[C@@H](C)CC(C)=CC=C[C@H](OC)[C@H]([C@@H](C)[C@@H](O)[C@H](C)[C@@]2(O)C[C@@H](O)[C@H](C)[C@@H](C(C)C)O2)OC1=O`, for which the Potency is 0.0148 µM (active) in the assay on NIH3T3 [1]; 0.166 µM (active) in the assay with MCC-13; 4.69 µM (active) in the assay with MCC-26; 0.118 µM (active) in the assay with MKL-1; 0.105 µM (active) in the assay on MKL-2; 0.0418 µM (active) in the assay on UISO.

As for `OCCCBr`, in the assay on NIH3T3 [1], the max response was -4.76%. Further, the outcome in the assay with HEK293T is “inactive [at 92 µM]”. Moreover, the Potency result in the assay with MCC-13, in the assay on MCC-26, in the assay on MKL-1, in the assay on MKL-2 and in the assay with UISO was “inactive” in each case.

As for `Cc1c(C(=O)Nc2cccc(C(F)(F)F)c2)cc(-c2ccccc2)n1CCCN1CCOCC1`, the max response in the assay on NIH3T3 [1] was -26.5% and -21.7%. Also, the Potency entry with MCC-13, with MCC-26 and in the assay on MKL-1 was “inactive” throughout.

Regarding `CCCCOC(=O)c1ccccc1C(=O)OCc1ccccc1`, the max response in the assay on NIH3T3 [1] was -6.85%. Moreover, the Potency entry in the assay with MCC-13, in the assay on MCC-26, in the assay on MKL-1, in the assay on MKL-2 and in the assay with UISO was “inactive” in each case.

Turning to `C[C@]12CCC(=O)C(O)=C1CC[C@@H]1[C@H]3CCC(=O)[C@@]3(C)CC[C@@H]12`, in the assay with NIH3T3 [1], the max response is 4.69%. The Potency result in the assay with MCC-13, with MCC-26, in the assay on MKL-1, with MKL-2 and in the assay on UISO was “inactive” throughout.

As for `C[C@@H]1CC[C@@]2(OC1)O[C@H]1C[C@H]3[C@@H]4CC=C5C[C@@H](O[C@@H]6O[C@H](CO)[C@@H](O[C@@H]7O[C@@H](C)[C@H](O)[C@@H](O)[C@@H]7O)[C@H](O)[C@@H]6O[C@@H]6O[C@@H](C)[C@H](O)[C@@H](O)[C@@H]6O)CC[C@]5(C)[C@@H]4CC[C@]3(C)[C@@H]1[C@H]2C`, the Potency in the assay with NIH3T3 [1] was 13.2 µM (active); in the assay on MCC-26, 10.5 µM (active); in the assay with MKL-2, 6.62 µM (active).

As to `O=S(=O)(O)C(F)(F)C(F)(F)C(F)(F)C(F)(F)C(F)(F)C(F)(F)C(F)(F)C(F)(F)F`, the call in the assay with NIH3T3 [1] was inactive. Also, the Potency result with MCC-13, in the assay with MCC-26, in the assay on MKL-1 and in the assay with UISO was “inactive” each time. In the assay on NIH3T3 [2], the outcome was “inactive [at 92 µM]”.

As for `O=c1[nH]c2ccc(Cl)cc2c(N[C@@H]2CN3CCC2CC3)c1-c1nc2ccccc2[nH]1`, the Potency is 83.3 nM (active) and 206 nM (active) in the assay with NIH3T3 [1]; 4.18 µM (active) in the assay on MCC-13; 7.43 µM (active) with MCC-26; 0.743 µM (active) with MKL-1; 2.64 µM (active) in the assay with MKL-2; 5.9 µM (active) with UISO.

Take `COc1cc([C@@H]2c3cc4c(cc3[C@@H](O)C3COC(=O)C32)OCO4)cc(OC)c1O` (stereo not given in full): the Potency in the assay on NIH3T3 [1] was 0.132 µM (active); in the assay with MKL-1 it was 2.35 µM (active); in the assay on UISO, 0.0526 µM (active).

Consider `CC[C@@H]1[C@@H](C)O[C@@](O)([C@@H](C)[C@H](O)[C@H](C)[C@H]2OC(=O)C=CC=C[C@@H](C)[C@@H]([C@@H](C)[C@@H](O)[C@H](C)[C@@]3(O)C[C@H](O[C@H]4C[C@H](O)[C@H](O)[C@H](C)O4)[C@H](CC)[C@@H](C)O3)OC(=O)C=CC=C[C@@H]2C)C[C@H]1O[C@H]1C[C@H](O)[C@H](O)[C@H](C)O1`, for which the Potency in the assay on NIH3T3 [1] was 1.66 µM (active); with MCC-13 it was 16.6 µM (active); in the assay on MCC-26, 8.33 µM (active); in the assay with MKL-1, 14.8 µM (active); in the assay on UISO, 8.33 µM (active).

Regarding `CC(=O)O[C@@]12CO[C@H]1C[C@H](O)[C@@]1(C)C(=O)[C@H](O)C3=C(C)[C@@H](O)C[C@@](O)([C@@H](OC(=O)c4ccccc4)[C@@H]21)C3(C)C`, the Potency in the assay with NIH3T3 [1] was 14.8 µM (active); with UISO, 4.18 µM (active). In addition, the Potency result in the assay on MKL-2 was “inactive”.

Regarding `CN[C@@H]1Cc2cccc3[nH]c(=O)n(c23)C1`, the max response in the assay with NIH3T3 [1] is 3.1%. The Potency result with MCC-13, in the assay with MCC-26, in the assay on MKL-1, in the assay on MKL-2 and in the assay on UISO was “inactive” each time.
